Broadly, the inhibition is the relative decrease from the control value, in per cent.

Screen size: about 360,000 compounds; about 4,200 (1.2%) were called active. Only a selection was taken, and actives are over-represented in it overall. A number with no mark means an inactive call.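 The calls were made as follows: active = mean replicate inhibition at least 60% with every replicate also reaching 60%; inconclusive = only one of the two criteria is met; inactive = mean below 60% and not all replicates reaching 60%.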

This assay is described as follows: inhibitors of PAX8-driven TPO luciferase reporter, primary screen, RMG-I cells, single concentration (AID 652154).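 Also: luciferase light reporting Pax8 driven TPO promoter activity; plate controls were median of neutral control wells for no effect and mitoxantrone controls for full effect.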 To be noted: SteadyGlo, 24 h, at 12.6 µM, hits give high values.
Consider `C[C@H]1CN([C@@H](C)CO)C(=O)Cc2cc(NC(=O)NC3CCCCC3)ccc2O[C@H]1CN(C)S(=O)(=O)c1cccs1`, for which the inhibition is 11.1%.
The figure for `C/C(CC1CC(C)(C)OC1=O)=N/Nc1nc(-c2ccccc2)cs1` (centres undefined) is 19.2%; for `C[C@@H]1CN([C@H](C)CO)C(=O)c2cc(NC(=O)Nc3ccc(F)cc3)ccc2O[C@@H](C)CCCCO[C@H]1CN(C)Cc1ccc(Cl)c(Cl)c1` it is 77.5% (active); for `Cc1ccc(S(=O)(=O)NC(C(=O)N2CCOCCOCCOCCOCC2)c2ccccc2)cc1` (centres undefined) it is 5.5%.
The figure for `C/C=C/c1ccc([C@H]2[C@@H](CO)N(C(=O)CN(C)C)C23CN(C(=O)C2CCCC2)C3)cc1` is -21.3%.
The figure for `C[C@@H]1CN([C@H](C)CO)C(=O)c2cc(C#Cc3cccnc3)cnc2O[C@@H]1CN(C)Cc1ccc(F)cc1` is -16.3%; for `CC(=O)Nc1ccc2c(c1)C(=O)N(C)[C@@H]1CC[C@H](CC(=O)NCc3ccccc3)O[C@H]1CO2` it is -2.89%; for `O=C(N[C@H]1CC[C@H](CCn2cc(C3(O)CCCC3)nn2)O[C@H]1CO)C1CC1` it is 13.3%.
As for `CC(C)NC(=O)N1C[C@H]2[C@@H](c3ccccc31)[C@H](CO)N2C(=O)c1ccccc1F`, the inhibition was -9.19%.
As for `CO[C@H]1O[C@H](CO)[C@@H](OC(=O)Nc2ccc(C(F)(F)F)cc2)[C@H](OC(=O)Nc2ccc3c(c2)OCO3)[C@H]1OC(=O)Nc1ccc2c(c1)OCO2`, the figure is 72.5% (active); as for `O=S(=O)(Cc1ccccc1)N1CCCCN2[C@@H](CO)[C@@H](c3ccc(-c4ccc(F)cc4)cc3)[C@@H]2C1`, 44.5%; as for `CCOC(=O)c1c(C)[nH]c(C)c1S(=O)(=O)NCCCc1ccco1`, -4.09%.
The figure for `CCC(=O)N(C)C[C@H]1[C@H](c2ccc(C3=CCCCC3)cc2)[C@@H](CO)N1C(C)=O` is -0.343%; for `O=C(c1ccccc1)N1CCN(c2cc(-c3ccccc3)nc3cc(-c4cccc(Cl)c4)nn23)CC1` it is 40.2%.
Regarding `COc1ccc(NC(=O)N(C)C[C@@H]2Oc3ccc(NC(=O)CCCN(C)C)cc3CC(=O)N([C@H](C)CO)C[C@H]2C)cc1`, the inhibition is 2.7%.
As for `N#Cc1c(NC(=O)C2CC(Cl)=CCC2C(=O)O)sc2c1CCCCC2` (centres undefined), the figure is -9.86%.
As for `C[C@H](CO)N1C[C@H](C)[C@H](CN(C)Cc2ccc(Cl)c(Cl)c2)OCCCC[C@H](C)Oc2ccc(NC(=O)NC3CCCCC3)cc2C1=O`, the figure is 92.7% (active); as for `C[C@@H]1CCCCO[C@@H](CN(C)C(=O)Nc2ccc(C(F)(F)F)cc2)[C@H](C)CN([C@H](C)CO)C(=O)c2cc(NC(=O)c3ccccc3)ccc2O1`, -6.62%; as for `CCCNC(=O)N1C[C@H]2[C@@H](c3ccccc31)[C@H](CO)N2C(=O)NC(C)C`, -13%.
The figure for `CCOC(=O)c1ccc(NC(=O)c2nc[nH]c2C(=O)N[C@@H](CCCCNC(=O)OC(C)(C)C)C(=O)OC(C)(C)C)cc1` is 11.1%; for `O=C(O)C(=Cc1ccc([N+](=O)[O-])cc1)CCc1ccccc1` it is 8.95%.
As for `Cc1cccc(NC(=O)c2nc(S(=O)(=O)Cc3ccccc3)ncc2Cl)c1`, the inhibition was 64.5% (active).
The figure for `Cc1ccc(S(=O)(=O)Nc2ccc3c(c2)C(=O)N([C@H](C)CO)C[C@@H](C)[C@@H](CN(C)C(=O)CCC(F)(F)F)OCCCC[C@@H](C)O3)cc1` is -2.28%.
The figure for `CO[C@@H]1CN(C)C(=O)c2ccc(NC(=O)Nc3c(C)noc3C)cc2OC[C@H](C)N(CC2CC2)C[C@H]1C` is 4.7%.
As for `COc1ccc(-c2nc3ccc(Br)cn3c2Cc2ccc(C)cc2)cc1OC`, the figure is -53.2%.
Consider `C[C@@H]1CN([C@H](C)CO)C(=O)c2cc(NC(=O)C3CCCCC3)ccc2O[C@H]1CN(C)C(=O)Nc1ccccc1`, for which the inhibition was 9.45%.
The figure for `O=C(NCc1nnnn1-c1ccc(Cl)cc1)c1ccc2c(c1)OCO2` is 2.39%; for `COC(=O)/C=C\C(=O)Nc1cccc([N+](=O)[O-])c1` it is 87.5% (active); for `CC(C)NC(=O)Nc1ccc2c(c1)C(=O)N([C@@H](C)CO)C[C@H](C)[C@H](CN(C)C(=O)c1ccccc1)OCCCC[C@@H](C)O2` it is 3.59%.
Turning to `Cn1c(=O)c2c(-c3cccc(Br)c3)c(C#N)c(N)nc2n(C)c1=O`, the inhibition was 4.92%.
The figure for `CC1CCCCC1NC(=O)COc1ccc(C#N)cc1` (centres undefined) is -9.56%; for `COc1ccc(CN(C)C[C@H]2Oc3c(NS(=O)(=O)c4ccc(Cl)cc4)cccc3C(=O)N([C@H](C)CO)C[C@H]2C)cc1` it is 5.03%.
As for `Cc1cccc(-n2ncc(Cl)c(Cl)c2=O)c1`, the figure is 99.9% (active).
As for `C/C=C/c1cnc2c(c1)C(=O)N([C@@H](C)CO)C[C@@H](C)[C@@H](CN(C)C(=O)C1CCOCC1)O2`, the inhibition was -0.814%.
As for `C[C@@H]1CN([C@@H](C)CO)C(=O)c2cccc(NC(=O)CCCCCC(=O)Nc3ccccc3N)c2O[C@H]1CN(C)C(=O)Nc1ccccc1`, the figure is -12.6%; as for `C[C@H](CO)N1C[C@H](C)[C@@H](CN(C)S(=O)(=O)c2cn(C)cn2)Oc2ccc(NS(=O)(=O)c3cn(C)cn3)cc2C1=O`, -10.4%; as for `C[C@@H]1CN([C@H](C)CO)C(=O)c2cc(NC(=O)Nc3ccc(C(F)(F)F)cc3)ccc2O[C@@H](C)CCCCO[C@@H]1CN(C)Cc1ccc(C(F)(F)F)cc1`, -27.4%.
The figure for `C[C@H]1CN([C@@H](C)CO)C(=O)Cc2cc(NC(=O)Nc3cccc4ccccc34)ccc2O[C@@H]1CN(C)C` is -5.56%; for `C=C1C(=O)OC2C1CCC(C)=CCCC1(C)OC21` (centres undefined) it is 108% (active).

These data come from PubChem BioAssay AID652154 (Broad Institute, 2013).
